Assay results published in PubChem BioAssay.
Where “and” joins values, the source holds several entries; their conditions need not be identical. Identical values can stand only once. Calls of active or inactive are those of the source.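 How the source made its calls, unless noted: active means compounds whose cell count with miR-34 switched on is under 0.7 times the count with it off; inactive means the rest.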

Assays:
[1] = sensitizers of A549 cells to miR-34 induction, primary screen, imaging, A549 dox-inducible miR-34, nuclei and caspase counts (AID 1347080); settings: A549 miR-34 inducible, Hoechst nuclei count, 48 h; further: test concentration not given here
[2] = survival rescue of mitochondrial mutant cells in low glucose, primary screen, MELAS cybrids, Rieske KO mouse fibroblasts, CellTiter-Glo (AID 1508586;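 active means mean z-score across replicates of 1.96 or higher in either the MELAS or the Rieske mutant cell line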;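 further: test concentration not given here; z relative to plate mean and SD of compound and empty wells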)
[3] = viability rescue of complex I mutant cybrids, primary screen, cell-based, galactose medium, ATP luminescence (AID 1645843;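 active means z-score of at least 1.8 in each of two replicates, scored against plate mean and spread of sample wells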;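 further: positive z means more ATP and so rescue of galactose-driven cybrid death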); settings: complex I mutant cybrid cells, 72 h, stronger effect = higher value
[4] = stronger effect = lower value, cell number ratio, induced over uninduced
[5] = measured here: relative caspase fold change +Dox/-Dox
[6] = measured here: total cells with miR-34 induction, stronger effect = lower value
[7] = measured here: total cells without miR-34 induction
[8] = MELAS cybrid survival, CellTiter-Glo 48 h, stronger effect = higher value
[9] = Rieske KO mouse fibroblast survival, CellTiter-Glo 72 h

| Structure (SMILES) | fold change [1, 4] | fold change [1, 5] | cell count [1, 6] | cell count [1, 7] | z-score [2, 8] | z-score [2, 9] | z-score [3] |
| --- | --- | --- | --- | --- | --- | --- | --- |
| O=C(Nc1cccnc1)C1CCN(C(=O)c2ccccc2Cl)CC1 | 0.886 (inactive) | 1.9 | 8890 | 10000 | 0.0994 (inactive) | -0.159 | -0.045 (inactive) |
| CN(C)CCC=C1c2ccccc2COc2ccc(CC(=O)O)cc21 | 0.912 (inactive) and 0.919 (inactive) | 1.41 and 0.942 | 9480 and 9680 | 10400 and 10500 | -0.314 (inactive) | 0.569 | 1.25 (inactive) |
| NCCCNc1ccccc1[N+](=O)[O-] | 0.945 (inactive) | 0.463 | 8170 | 8640 | -0.896 (inactive) | 0.0452 | 0.19 (inactive) |
| FC(F)Oc1ccc(-c2nc3c(cnn3Cc3cccs3)[nH]2)cc1 | 0.844 (inactive) | 1.61 | 6520 | 7720 | -0.426 | 2.02 | 1.1 (inactive) |
| OCC1OC(Oc2cc(O)cc(C=Cc3ccc(O)cc3)c2)C(O)C(O)C1O (centres undefined) | 0.967 (inactive) and 0.947 (inactive) | 1.94 and 0.831 | 9700 and 8270 | 10000 and 8720 | -0.124 (inactive) | -0.651 | 0.4 (inactive) |
| Cc1c(CNC(=O)C(=O)c2c(-c3ccccc3)cc3ccccn23)cnn1C | 0.827 (inactive) | 2.08 | 7720 | 9330 | 0.665 (inactive) | -0.13 | 0.815 (inactive) |
| COc1ccc(C(=O)N2CCN(C(=O)c3ccc4sc(N)nc4c3)CC2)cc1 | 0.916 (inactive) | 0.875 | 9050 | 9880 | -0.342 (inactive) | -0.192 | -0.575 (inactive) |
